The text below walks through data of PubChem BioAssay AID504467 (National Center for Advancing Translational Sciences (NCATS), 2011).

The structures appear in SMILES notation. Screen size: about 330,000 compounds; about 7,700 (2.3%) were called active. Roughly 26% stayed inconclusive and do not appear here. The call rests on the fitted dose curve; in most records, active means well fitted inhibition curve with a large enough effect; inconclusive means small, poorly fitted or top-dose-only effect, or effect the other way; inactive means flat fitted curve, though single readings scatter. The entries come from a sample that favours actives as a whole. Where a call stands in place of a potency, no number is given.
Potency means the concentration at half of the fitted maximal effect.

The test in a line: qHTS screen for small molecules that inhibit ELG1-dependent DNA repair in human embryonic kidney (HEK293T) cells expressing luciferase-tagged ELG1. Further: nearly all actives have a fitted effect of over 55% in size. Particulars: HEK293T ELG1-luciferase reporter, luminescence, 16 h, DNA damage induced by 5-fluorouridine; series mostly up to 46.1 µM. In a few lines:
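Overnight (16 hr) co-exposure of 2,000 cells/well to 5-fluorouridine and compound at 37 °C preceded detection. Luciferase was quantified via ONE-Glo luminescence; loss of signal denotes inhibition.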
For `O=C(Nc1cc(Cl)ccc1N1CCOCC1)c1ccc(N2CCCC2=O)cc1`, the Potency entry is “inactive”.

`CC1CC(=O)Nc2ccccc2N1C(=O)COc1ccc2cc(Br)ccc2c1` (stereo unspecified): the Potency result was “inactive”.

Regarding `Cc1noc(C)c1C(=O)N1CCOCC1`, the Potency entry is “inactive”.

Regarding `COc1ccc(C(CNC(=O)c2ccc(NS(=O)(=O)c3ccc(F)c(C)c3)cc2)N(C)C)cc1` (stereo unspecified), the Potency entry is “inactive”.

On to `CC1CCC(NC(=O)CN(C)S(=O)(=O)c2ccc3c(c2)c(=O)n(C)c(=O)n3C)CC1` (stereo unspecified), for which the Potency entry was “inactive”.

`CCOc1ccc(NC(=O)C2CCN(C(=O)N3CCOc4ccccc43)CC2)cc1`: the Potency result was “inactive”.

As for `O=c1[nH]cccc1-c1nc2ccccc2n1Cc1ccc(Cl)cc1`, the Potency result was “inactive”.

As for `CCc1ccc(N(CC)c2ncnc3nc[nH]c23)cc1`, the Potency was 4.11 µM (active).

Turning to `CC(Nc1nc(C(F)(F)F)nc2ccccc12)c1cccs1` (stereo unspecified), the Potency result is “inactive”.

Regarding `CCOC(=O)c1[nH]c2ccc(OC)cc2c1NC(=O)N1CCOCC1`, the Potency result is “inactive”.

In the case of `COc1ccc(S(=O)(=O)N2CCCCC2)cc1Br`, the Potency entry was “inactive”.

For the compound `CCOC(=O)c1cnc2[nH]c3ccccc3n2c1=O`, the Potency result was “inactive”.

Take `Cc1cc(C)n(-c2nc(C(F)(F)F)nc3ccccc23)n1`: the Potency entry was “inactive”.

For the compound `Cc1ccc(C(=O)Nc2ncccc2C)cc1S(=O)(=O)N1CCOCC1`, the Potency result is “inactive”.

As for `COC(=O)[C@]1(C)N[C@H](CN(C)C(=O)c2ccc(C(C)(C)C)cc2)[C@@H]2C(=O)N(C)C(=O)[C@@H]21`, the Potency result was “inactive”.

For the compound `COc1cc(C(=O)Nc2oc(-c3ccccc3)c(-c3ccccc3)c2C#N)cc(OC)c1OC`, the Potency is 23.1 µM (active).

As for `CCOc1ccc(-n2c(SCC(=O)OC)nc3sc4c(c3c2=O)CCN(C)C4)cc1`, the Potency entry is “inactive”.

Consider `O=C(COC(=O)c1cccc(Cl)c1)NC(=O)NCc1ccccc1`, for which the Potency entry is “inactive”.

As for `CSc1ncccc1C(=O)Nc1ccc(C)cn1`, the Potency result was “inactive”.

Regarding `Cc1sc2ncnc(N3CCC(C(=O)Nc4ccc(F)cc4Cl)CC3)c2c1C`, the Potency was 20.6 µM (active).

With `O=C(CC(=O)Nc1ccc(Cl)c(Cl)c1)N/N=C/c1ccc(O)cc1`, the Potency result is “inactive”.

As for `COc1ccc(CCNC(=O)CSCc2ccc(Br)cc2)cc1OC`, the Potency result is “inactive”.

On to `CCOC(=O)C1CCCN(C(=O)c2ccc(C)c(S(=O)(=O)N3CCCCC3)c2)C1` (stereo unspecified), for which the Potency entry is “inactive”.

Take `CCCC(CNC(=O)COC(=O)C1=NNC(=O)CC1)c1ccc(Cl)cc1Cl` (stereo unspecified): the Potency entry was “inactive”.

Take `Cc1ccccc1CSCCNC(=O)c1ccc(Cl)c(S(=O)(=O)N2CCOCC2)c1`: the Potency is 18.4 µM (active).

`CCCn1nc(C(=O)NNC(=O)CCOc2ccccc2OCC)c2ccccc2c1=O`: the Potency entry is “inactive”.

Take `CC(OC(=O)CCCc1c[nH]c2ccccc12)C(=O)Nc1ccc(S(N)(=O)=O)cc1` (stereo unspecified): the Potency entry was “inactive”.

In the case of `COc1ccc(OCC(=O)Nc2ccc(NC(=O)c3ccco3)c(C)c2)cc1`, the Potency entry is “inactive”.

With `N#CC1=C(N)Oc2c(ccc3cccnc23)C1c1ccncc1` (stereo unspecified), the Potency is 9.2 µM (active).

Regarding `C/C=C/c1ccc(OCC(=O)OCC(=O)Nc2c(C)nn(-c3ccccc3)c2C)c(OC)c1`, the Potency result is “inactive”.

For the compound `CCN(CC(=O)Nc1ccc2c(c1)OCO2)S(=O)(=O)c1ccccc1`, the Potency result is “inactive”.

As for `O=C(CN1CCc2ccccc2C1)Nc1cccc(S(=O)(=O)N2CCOCC2)c1`, the Potency result is “inactive”.

With `COc1ccccc1CN1CCN(C(c2ccccc2)c2ccccc2)CC1`, the Potency result is “inactive”.

On to `Cc1cccc(OCCCC(=O)Nc2ccc(S(=O)(=O)N3CCCC3)cc2)c1`, for which the Potency is 18.4 µM (active).

Turning to `Cc1ccc2c(c1)C1CN(C)CCC1N2S(=O)(=O)c1cccc(F)c1` (stereo unspecified), the Potency entry was “inactive”.

`Cc1cccc(C)c1Nc1nnc(SCC(=O)NCCCN2CCCC2=O)s1`: the Potency result is “inactive”.

Regarding `COc1cccc(-c2nc(CS(=O)(=O)CC(=O)NCCc3ccc(OC)c(OC)c3)c(C)o2)c1`, the Potency entry was “inactive”.

As for `O=C(CCc1nnc2ccc(NCc3ccco3)nn12)Nc1cc(F)ccc1F`, the Potency entry is “inactive”.

For `COc1cc(C(=S)NCc2ccccc2)cc(Br)c1O`, the Potency entry was “inactive”.

Take `CN(C)C(=O)CCc1ccc2c3c([nH]c2c1)[C@]1(C)[C@@H](C(=O)N2CCCCC2)C[C@H](CC(=O)NCCC2=CCCCC2)C(=O)N1CC3`: the Potency entry is “inactive”.

As for `O=C(/C=C/c1cn(-c2ccccc2)nc1-c1ccc2c(c1)OCCO2)NCCCN1CCOCC1`, the Potency entry was “inactive”.

Regarding `CCOC(=O)C1=C(C)N(C[C@@H]2CC[C@@H](Cc3ccc(-c4ccccc4)cc3)O2)C(=O)NC1c1ccc([N+](=O)[O-])cc1` (stereo partly specified), the Potency entry is “inactive”.

Take `COc1ccc(OCCNC(=O)c2cc(C3CC3)nc3c2cnn3C(C)C)cc1`: the Potency result was “inactive”.

As to `O=C(NC(Cc1c[nH]c2ccccc12)C(=O)N/N=C/c1ccc(Br)cc1)c1cccs1` (stereo unspecified), the Potency was 23.1 µM (active).

With `COc1ccc(NC(=O)c2cc([N+](=O)[O-])ccc2NC(=O)CNC2CCCCC2C)c(OC)c1` (stereo unspecified), the Potency entry is “inactive”.

Turning to `COc1ccccc1-c1nn(Cc2ccccc2)cc1C(=O)N1CCN(c2ncccn2)CC1`, the Potency result is “inactive”.

For `CCN(CC(=O)NC(C)C)C(=O)c1cc(S(=O)(=O)N2CCCCC2)ccc1N1CCCCC1`, the Potency entry was “inactive”.

Consider `Cc1ccn2cc(C(=O)NC3CCN(Cc4ccccc4)CC3)nc2c1`, for which the Potency is 20.6 µM (active).

With `COc1cc(OC)cc(C(=O)NC2CCN(C(=O)N3c4ccccc4Sc4ccccc43)CC2)c1`, the Potency was 13 µM (active).

On to `Cc1ccc(NC(=O)c2ccccn2)cc1S(=O)(=O)N1CCOCC1`, for which the Potency result was “inactive”.

`O=C(Cc1cc(=O)[nH][nH]1)N/N=C/c1ccccc1[N+](=O)[O-]`: the Potency entry was “inactive”.

On to `CCCN(CCC)CCCNC(=O)CNC(=O)c1nn(-c2ccc(OC)cc2)c(=O)c2ccccc12`, for which the Potency entry is “inactive”.

`O=C(O[C@@H]1[C@H](Cc2ccccc2)NS(=O)(=O)[C@H]2C[C@@H]3C=C[C@]12O3)c1ccccc1Br`: the Potency result is “inactive”.

As for `O=C(CCS(=O)(=O)Cc1ccccc1)Nc1ccc2c(c1)OCCO2`, the Potency result was “inactive”.

Regarding `COc1cc(-c2noc(C3CCCN(S(=O)(=O)c4cccc(Cl)c4)C3)n2)cc(OC)c1OC` (stereo unspecified), the Potency is 20.6 µM (active).

For `COc1ccc(S(=O)(=O)Nc2ccc(S(=O)(=O)N3CCCCC3)cc2)cc1OC`, the Potency result was “inactive”.

Regarding `COc1cccc(OC)c1C(=O)OCC(=O)/C(C#N)=C(\C)N`, the Potency entry was “inactive”.

As to `CC1(c2ccc3ccccc3c2)NC(=O)N(CC(N)=O)C1=O` (stereo unspecified), the Potency result was “inactive”.

For the compound `O=C(CCl)Nc1cccc(CP(=O)(c2ccccc2)c2ccccc2)c1`, the Potency is 14.6 µM (active).

`COc1ccccc1NC(=O)c1cc(Cl)nc2ccccc12`: the Potency result is “inactive”.

For the compound `Cc1nc(Cl)c2oc3ccccc3c2n1`, the Potency entry is “inactive”.

For the compound `CCC(CO)Oc1cc(NC(=O)c2cccc3ccccc23)c2ncn(C(C)C)c2c1` (stereo unspecified), the Potency was 14.6 µM (active).

Turning to `COc1ccc(C(=O)NC2CCN(C(=S)Nc3ccccc3)CC2)cc1`, the Potency result is “inactive”.

With `Cc1ccc(NC(=O)C/C(N)=N/O)cc1Cl`, the Potency entry was “inactive”.

`COc1ccccc1NS(=O)(=O)c1ccc(C)c(C(=O)NNC(=O)c2csc(N3CCOCC3)n2)c1`: the Potency entry was “inactive”.

As to `COc1cccc(C(=O)Nc2ccc(N3CCN(C(=O)c4ccco4)CC3)cc2)c1`, the Potency is 13 µM (active).

`CC(C)CC(O)C1CCN(C(=O)CCc2nnc(-c3ccc4c(c3)OCO4)o2)CC1` (stereo unspecified): the Potency entry was “inactive”.

In the case of `CCOC(=O)C1CCN(c2ncnc3c2c(-c2ccccc2)cn3-c2ccc(C)cc2)CC1`, the Potency was 14.6 µM (active).

`CN[C@H](C(=O)NC[C@H]1O[C@@H](n2cnc3c(N)ncnc32)[C@H](O)[C@@H]1O)[C@@H](C)OCc1ccccc1`: the Potency result was “inactive”.

Regarding `O=C(CC(O)(C(F)(F)F)C(F)(F)F)Nc1ccc(Cl)c(Cl)c1`, the Potency was 4.11 µM (active).

On to `CCC(=O)c1cc(F)ccc1OCC(=O)Nc1ccc2c(c1)OCCO2`, for which the Potency result is “inactive”.

As to `O=C(CN1C(=O)NC2(CCCC2)C1=O)Nc1cc(C(F)(F)F)ccc1N1CCOCC1`, the Potency entry was “inactive”.

Turning to `COc1ccccc1/C=N\Nc1cc(C)nc(-n2nc(C)cc2C)n1`, the Potency was 23.1 µM (active).

In the case of `Cc1ccccc1NC(=O)CSC1=NCCN1`, the Potency entry is “inactive”.

As to `COC(=O)c1cc(Oc2ccc(S(=O)(=O)N3CCOCC3)cc2[N+](=O)[O-])cc(C(=O)OC)c1`, the Potency result is “inactive”.

For `O=C(NCCN1CCOCC1)c1cccc(S(=O)(=O)Nc2ccc(F)cc2)c1`, the Potency entry was “inactive”.

For the compound `CCOc1ccccc1NC(=O)C1CCC(CNc2c(N3CCOCC3)c(=O)c2=O)CC1` (stereo unspecified), the Potency result was “inactive”.

With `O=C(Nc1ccc(-c2csc(Nc3cccc(C(F)(F)F)c3)n2)cc1)c1cccc(C(F)(F)F)c1`, the Potency is 10.3 µM (active).

As for `COc1ccc(C(=O)NC2CC2)cc1OC1CCN(C/C=C/c2ccccc2)CC1`, the Potency entry is “inactive”.

For the compound `O=C(COc1ccc(F)cc1Br)NCC1COc2ccccc2O1` (stereo unspecified), the Potency entry is “inactive”.

In the case of `COc1ccc(C(=O)COC(=O)c2ccc([N+](=O)[O-])s2)cc1OC`, the Potency entry was “inactive”.

As to `CC(=O)Nc1ccc(N2CCOCC2)c(C(=O)Nc2cccc(C)c2)c1`, the Potency entry is “inactive”.

In the case of `CC1CC(=NNC(=O)C2COc3ccccc3O2)CC(C)(C)C1` (stereo unspecified), the Potency entry is “inactive”.

For the compound `CCOC(=O)C1CCN(Cc2ccc(-c3ccccc3)cc2)CC1`, the Potency result was “inactive”.

For `COc1ccc(C2=NS(=O)(=O)N(C)C(C(=O)NC(C)c3ccccc3)=C2)cc1` (stereo unspecified), the Potency result was “inactive”.

`Cc1cc(C)cc(NC(=O)C2CCCN(S(=O)(=O)c3ccc4[nH]c(=O)ccc4c3)C2)c1` (stereo unspecified): the Potency result was “inactive”.

As to `CCCSc1ccc([C@H]2N[C@@](Cc3ccccc3)(C(=O)OC)[C@H]3C(=O)N(C)C(=O)[C@@H]23)cc1`, the Potency result is “inactive”.

For the compound `Cc1ccc(C)c(S(=O)(=O)N2CCN(CC(=O)Nc3ccc([N+](=O)[O-])cc3)CC2)c1`, the Potency was 14.6 µM (active).

For the compound `Cc1cn(COC/C=C/c2ccccc2)c(=O)[nH]c1=O`, the Potency result is “inactive”.

For `CCc1cc2c(N3CCN(c4nnc(CC)s4)CC3)ncnc2s1`, the Potency was 18.4 µM (active).

On to `O=C1COc2ccc(C(=O)COC(=O)c3ccccc3Cl)cc2N1`, for which the Potency result is “inactive”.

Regarding `CC[C@]1(C(=O)OC)[C@H]2C(=O)N(C)C(=O)[C@H]2[C@H]2CN(C)C(=NCc3ccccc3)N21`, the Potency result is “inactive”.

On to `Cc1ccc(OCC(=O)Nc2ccccc2C(=O)NC2CC2)cc1`, for which the Potency entry is “inactive”.

For the compound `COc1ccc2nc(Nc3nc4ccc(NC(C)=O)cc4s3)sc2c1`, the Potency result is “inactive”.

`Cc1ccc2c(c1)c1ncn(Cc3ccc(F)cc3)c(=O)c1n2C`: the Potency entry was “inactive”.

For `Cc1c(Cl)c([N+](=O)[O-])nn1CCCC(=O)Nc1cc(Cl)ccc1Cl`, the Potency result is “inactive”.
